Data reported in PubChem BioAssay AID720554 (ICCB-Longwood Screening Facility, Harvard Medical School, 2013).
Screen size: about 12,000 compounds; about 45 (0.4%) were called active. The sample holds actives, similar compounds and a random draw of the others, so the mix is not that of the screen. No stated cut-off is given here; in the data, active means inhibition mostly above about 83% (no sharp cut-off); inactive means mostly below about 52%.

Tests used:
[1] = BmaI1 acyl-homoserine lactone synthase inhibition – biochemical, fluorescence intensity, with counterscreen (AID 720554); conditions: BmaI1 enzyme assay, measured here: counterscreen fluorescence % control, concentration not given here
[2] = tested on: acyl-homoserine lactone synthase BmaI1 (Burkholderia mallei ATCC 23344); assay: as above; conditions: BmaI1 enzyme assay, stronger effect = higher value, concentration not given here

## COc1ccc(C(=O)Nc2nccs2)c(F)c1
[1]
  inhibition: 6.5%
[2]
  inhibition: 9.5% (inactive)

## CCN(C(=O)C(C)Sc1nc(C)cs1)c1ccccc1 (stereo not given)
[1]
  inhibition: 3.5%
[2]
  inhibition: 14.5% (inactive)

## COc1cccc(N2C(=O)CC(n3nc(Nc4cccc(C)c4)sc3=S)C2=O)c1 (stereo not given)
[1]
  inhibition: 27.5%
[2]
  inhibition: 102% (active)

## Cc1ccc(NC(=O)Nc2ccc3c(c2)C(=O)NC3=O)cc1
[1]
  inhibition: 14%
[2]
  inhibition: 9% (inactive)

## O=CN1CCN(C(=S)Nc2ccc(Cl)cc2Cl)CC1
[1]
  inhibition: 9%
[2]
  inhibition: -3% (inactive)

## N#Cc1ccc(CSc2nncn2-c2ccccc2)cc1
[1]
  inhibition: -2%
[2]
  inhibition: -5.5% (inactive)

## O=C(CSc1ncc(C(F)(F)F)cc1Cl)N1CCN(S(=O)(=O)c2ccccc2)CC1
[1]
  inhibition: -4%
[2]
  inhibition: 8.5% (inactive)

## CN1/C(=C2\C=NN(C)P2(=O)Nc2ccccc2)C(C)(C)c2ccccc21 (stereo not given)
[1]
  inhibition: 5%
[2]
  inhibition: 14.5% (inactive)

## CS(=O)(=O)CCC1NC(=O)NC1=O (stereo not given)
[1]
  inhibition: 2.5%
[2]
  inhibition: 10.5% (inactive)

## C[C@@H](C(=O)N1CCSC1=NCc1ccccc1)N1C(=O)C2CC=CCC2C1=O (stereo not given in full)
[1]
  inhibition: 4%
[2]
  inhibition: 8.5% (inactive)

## CN1CCN(C(c2ccccn2)c2c(-c3ccccc3)n(O)c3ccccc23)CC1 (stereo not given)
[1]
  inhibition: 17%
[2]
  inhibition: 105% (active)

## COc1ccc(COC(=O)c2cc(O)c3ccccc3c2O)cc1F
[1]
  inhibition: 19.5%
[2]
  inhibition: 84.5% (active)

## Nc1nc2cc(S(=O)(=O)N3CCOCC3)ccc2o1
[1]
  inhibition: -5.5%
[2]
  inhibition: 2.5% (inactive)

## c1coc(-c2nnc(-c3ccco3)nn2)c1
[1]
  inhibition: 34%
[2]
  inhibition: 0% (inactive)

## Oc1c(C(c2ccccn2)N2CCN(c3ccc(F)cc3)CC2)cc(Cl)c2cccnc12 (stereo not given)
[1]
  inhibition: -13.5%
[2]
  inhibition: 0.5% (inactive)

## COc1cccc(CC(=O)Nc2cccc(OC)c2)c1
[1]
  inhibition: 2%
[2]
  inhibition: 8.5% (inactive)

## COC(=O)c1c(C)[nH]c(=O)[nH]c1=S
[1]
  inhibition: 1.5%
[2]
  inhibition: -6.5% (inactive)

## COc1ccc(N(C)S(=O)(=O)c2cccc(C(=O)Nc3ccc(N4CCN(C)CC4)cc3C)c2)cc1
[1]
  inhibition: 11.5%
[2]
  inhibition: 9% (inactive)

## Cc1nnc(SC(C)C(N)=O)n1Cc1ccccc1 (stereo not given)
[1]
  inhibition: -2%
[2]
  inhibition: 9.5% (inactive)

## Cc1ccc2nc(N3CCCC3)nc(-c3ccccc3)c2c1
[1]
  inhibition: 2.5%
[2]
  inhibition: 3% (inactive)

## CN1/C(=C2\C=NN(C)P2(=S)N2CCCC2)C(C)(C)c2ccccc21 (stereo not given)
[1]
  inhibition: 10%
[2]
  inhibition: 15% (inactive)

## COP1(=S)/C(=C2/N(C)c3ccccc3C2(C)C)C=NN1C (stereo not given)
[1]
  inhibition: 6%
[2]
  inhibition: 88% (active)

## CN=c1scc(-c2ccccc2)n1/N=C/c1ccsc1
[1]
  inhibition: -7%
[2]
  inhibition: 6% (inactive)

## CC(C)(C)c1ccc(C(=O)NCCc2ccccn2)cc1
[1]
  inhibition: 2%
[2]
  inhibition: 5.5% (inactive)

## Cc1ccccc1-n1cc[nH]c1=S
[1]
  inhibition: 4.5%
[2]
  inhibition: 23.5% (inactive)
